# Experimental data from the supplement of paper PMC10849652.
# Of roughly 8,800 targets only a part is listed; those with a hit were picked by preference. About 0.5% of all pairs of compound and target were hits. Unmarked numbers belong to inactive results.
# Legend:
# Test in all cases: log2 fold change, soluble protein after heating vs DMSO (PISA); higher = thermal stabilisation; K562 lysate, 10 uM; active = over 0.2 and 3.5 SD of the protein, either way, in both replicates (recomputed)
# [1] = compound: CCCS(=O)(=O)Nc1ccc(F)c(C(=O)c2c[nH]c3ncc(-c4ccc(Cl)cc4)cc23)c1F [vemurafenib]
# In short: (§1)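 Thermal stability, expressed as log-two fold change relative to solvent controls, is given from duplicates. Crude K562 extract in PBS pH 7.4 with 1 mM MgCl2, at 1 mg/mL protein, was treated with 10 μM compound for 30 min and heated in aliquots for 3 min across 48°C-58°C. After pooling, adjustment to 0.5% NP-40 at 4°C and centrifugation at 21,000xg for 90 min, supernatant protein was measured by TMTpro 16plex LC-MS/MS with channel sums equalised.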
# [2] = compound: CCCS(=O)(=O)Nc1ccc(F)c(C(=O)c2c[nH]c3ncc(Cl)cc23)c1F
# In short: as §1
# [3] = compound: CCN(CCCOc1ccc2c(Nc3cc(CC(=O)Nc4cccc(F)c4)[nH]n3)ncnc2c1)CCOP(=O)(O)O [barasertib]
# In short: as §1
# [4] = compound: CC[C@@H]1C(=O)N(C)c2cnc(Nc3ccc(C(=O)NC4CCN(C)CC4)cc3OC)nc2N1C1CCCC1
# In short: as §1
# [5] = compound: CC[C@@H]1C(=O)N(C)c2cnc(Nc3ccc(C(=O)N[C@H]4CC[C@H](N5CCN(CC6CC6)CC5)CC4)cc3OC)nc2N1C(C)C [volasertib]
# In short: as §1
# [6] = compound: CCn1c(C(=O)N(C2CC2)C2CC2)cc2c3c(ncn3C)c(Nc3cc(C)n(C)n3)nc21
# In short: as §1
# [7] = compound: CCn1cc(-c2ccnc3[nH]c(-c4cccc(CN(C)C)c4)cc23)c(-c2ccc(NC(=O)N(C)C)cc2)n1
# In short: as §1
# [8] = compound: CN1CCC(CNc2ccc3ncc(-c4cccc(OC(F)(F)F)c4)n3n2)CC1
# In short: as §1
# [9] = compound: CN1CCN(CCOc2cc(OC3CCOCC3)c3c(Nc4c(Cl)ccc5c4OCO5)ncnc3c2)CC1 [saracatinib]
# In short: as §1
# [10] = compound: CN1CCN(c2nc(C3=C(c4c[nH]c5ccccc45)C(=O)NC3=O)c3ccccc3n2)CC1 [sotrastaurin]
# In short: as §1
# UniProt P51825, sequence (P51825 whole entry, looked up): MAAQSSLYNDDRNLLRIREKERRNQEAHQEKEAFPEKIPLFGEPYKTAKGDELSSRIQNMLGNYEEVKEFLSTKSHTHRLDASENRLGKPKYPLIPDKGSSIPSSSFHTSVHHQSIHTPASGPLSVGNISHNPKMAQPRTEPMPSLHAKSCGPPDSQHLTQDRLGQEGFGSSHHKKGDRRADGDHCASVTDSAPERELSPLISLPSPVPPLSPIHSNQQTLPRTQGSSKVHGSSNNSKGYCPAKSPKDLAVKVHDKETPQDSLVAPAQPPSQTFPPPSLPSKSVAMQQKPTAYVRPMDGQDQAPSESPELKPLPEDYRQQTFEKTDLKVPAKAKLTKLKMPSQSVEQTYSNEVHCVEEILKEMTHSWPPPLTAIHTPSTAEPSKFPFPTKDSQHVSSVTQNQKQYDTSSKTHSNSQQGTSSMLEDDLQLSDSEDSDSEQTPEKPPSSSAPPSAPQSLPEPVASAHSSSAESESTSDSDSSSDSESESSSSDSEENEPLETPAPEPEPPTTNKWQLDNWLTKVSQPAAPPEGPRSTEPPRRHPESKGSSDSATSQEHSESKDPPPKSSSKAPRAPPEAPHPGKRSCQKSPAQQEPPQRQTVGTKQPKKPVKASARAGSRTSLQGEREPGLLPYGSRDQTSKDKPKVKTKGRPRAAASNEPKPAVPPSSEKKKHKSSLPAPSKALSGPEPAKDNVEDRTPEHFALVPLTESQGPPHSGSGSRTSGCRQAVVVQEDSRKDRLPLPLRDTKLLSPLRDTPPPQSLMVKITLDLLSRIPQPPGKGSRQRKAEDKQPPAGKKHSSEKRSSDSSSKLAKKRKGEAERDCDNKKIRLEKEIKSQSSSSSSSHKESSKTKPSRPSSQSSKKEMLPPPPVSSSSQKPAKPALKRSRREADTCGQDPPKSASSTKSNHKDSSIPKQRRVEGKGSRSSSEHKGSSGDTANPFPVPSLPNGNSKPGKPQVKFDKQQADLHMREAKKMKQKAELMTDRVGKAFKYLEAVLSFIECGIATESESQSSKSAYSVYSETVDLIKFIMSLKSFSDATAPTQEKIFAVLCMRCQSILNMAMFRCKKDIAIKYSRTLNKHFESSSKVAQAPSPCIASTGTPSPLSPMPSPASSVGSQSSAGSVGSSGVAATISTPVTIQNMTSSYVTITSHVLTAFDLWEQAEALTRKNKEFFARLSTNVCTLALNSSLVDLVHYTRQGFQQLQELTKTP
# UniProt Q9ULX6, sequence (Q9ULX6 whole entry, looked up): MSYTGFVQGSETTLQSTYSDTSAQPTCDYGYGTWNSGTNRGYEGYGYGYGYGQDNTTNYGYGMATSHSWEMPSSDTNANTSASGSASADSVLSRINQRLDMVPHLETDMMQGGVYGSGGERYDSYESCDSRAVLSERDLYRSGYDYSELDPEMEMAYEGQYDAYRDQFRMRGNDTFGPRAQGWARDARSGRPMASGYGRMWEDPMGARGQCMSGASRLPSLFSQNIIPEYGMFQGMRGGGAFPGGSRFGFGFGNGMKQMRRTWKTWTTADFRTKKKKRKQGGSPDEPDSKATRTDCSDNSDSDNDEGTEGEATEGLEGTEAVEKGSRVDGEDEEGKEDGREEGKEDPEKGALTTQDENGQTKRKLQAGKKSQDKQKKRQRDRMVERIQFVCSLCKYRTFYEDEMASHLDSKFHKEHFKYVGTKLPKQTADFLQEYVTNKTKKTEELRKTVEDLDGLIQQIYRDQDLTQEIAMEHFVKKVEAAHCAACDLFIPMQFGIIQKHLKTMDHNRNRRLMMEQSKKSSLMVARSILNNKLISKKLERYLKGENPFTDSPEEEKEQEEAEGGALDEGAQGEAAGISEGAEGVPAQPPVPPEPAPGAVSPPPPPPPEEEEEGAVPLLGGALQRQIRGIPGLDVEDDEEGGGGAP
# UniProt Q9BTT0, sequence (Q9BTT0 whole entry, looked up): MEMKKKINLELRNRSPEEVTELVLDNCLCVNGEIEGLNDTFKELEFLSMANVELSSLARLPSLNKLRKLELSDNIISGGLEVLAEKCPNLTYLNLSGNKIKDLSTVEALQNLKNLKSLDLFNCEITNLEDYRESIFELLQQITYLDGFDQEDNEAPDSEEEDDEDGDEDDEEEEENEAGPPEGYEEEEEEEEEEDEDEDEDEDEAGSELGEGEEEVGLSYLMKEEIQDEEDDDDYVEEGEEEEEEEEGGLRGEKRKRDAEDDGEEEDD
# UniProt Q13155, sequence (Q13155 whole entry, looked up): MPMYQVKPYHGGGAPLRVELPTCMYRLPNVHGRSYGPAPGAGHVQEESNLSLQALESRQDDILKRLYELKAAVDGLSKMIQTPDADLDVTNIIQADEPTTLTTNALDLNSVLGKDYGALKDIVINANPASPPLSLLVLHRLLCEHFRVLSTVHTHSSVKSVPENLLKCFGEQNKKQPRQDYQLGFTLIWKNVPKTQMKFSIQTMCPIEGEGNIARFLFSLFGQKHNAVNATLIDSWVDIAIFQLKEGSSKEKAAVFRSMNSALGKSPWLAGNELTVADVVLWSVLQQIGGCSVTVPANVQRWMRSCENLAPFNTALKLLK
# UniProt O95870, sequence (O95870 whole entry, looked up): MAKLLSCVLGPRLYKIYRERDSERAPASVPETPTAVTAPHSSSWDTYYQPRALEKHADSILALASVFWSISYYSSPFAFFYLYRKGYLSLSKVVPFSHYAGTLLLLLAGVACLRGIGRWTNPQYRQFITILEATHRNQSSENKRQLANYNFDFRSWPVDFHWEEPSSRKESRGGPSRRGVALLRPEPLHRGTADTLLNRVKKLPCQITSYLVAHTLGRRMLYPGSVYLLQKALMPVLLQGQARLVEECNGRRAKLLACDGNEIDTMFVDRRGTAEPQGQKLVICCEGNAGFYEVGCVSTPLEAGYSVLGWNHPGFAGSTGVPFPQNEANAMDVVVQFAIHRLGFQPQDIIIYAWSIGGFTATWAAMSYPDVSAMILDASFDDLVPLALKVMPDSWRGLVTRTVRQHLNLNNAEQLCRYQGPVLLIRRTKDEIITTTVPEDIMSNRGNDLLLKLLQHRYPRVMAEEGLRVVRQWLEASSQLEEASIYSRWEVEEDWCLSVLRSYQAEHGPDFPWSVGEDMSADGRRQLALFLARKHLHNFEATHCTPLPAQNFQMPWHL
# UniProt Q3SXY8, sequence (Q3SXY8 whole entry, looked up): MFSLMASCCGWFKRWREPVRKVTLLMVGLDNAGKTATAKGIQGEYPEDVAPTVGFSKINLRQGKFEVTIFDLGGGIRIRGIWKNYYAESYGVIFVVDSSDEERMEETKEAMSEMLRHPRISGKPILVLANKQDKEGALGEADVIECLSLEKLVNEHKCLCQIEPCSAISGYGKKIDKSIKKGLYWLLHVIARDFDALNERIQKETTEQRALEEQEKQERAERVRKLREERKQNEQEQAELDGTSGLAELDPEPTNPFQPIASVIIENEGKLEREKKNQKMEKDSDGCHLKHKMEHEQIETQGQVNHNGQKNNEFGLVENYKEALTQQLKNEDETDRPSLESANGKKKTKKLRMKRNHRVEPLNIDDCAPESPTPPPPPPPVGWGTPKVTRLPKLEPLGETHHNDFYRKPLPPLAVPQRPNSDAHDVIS
# UniProt Q8IZP0, sequence (Q8IZP0 whole entry, looked up): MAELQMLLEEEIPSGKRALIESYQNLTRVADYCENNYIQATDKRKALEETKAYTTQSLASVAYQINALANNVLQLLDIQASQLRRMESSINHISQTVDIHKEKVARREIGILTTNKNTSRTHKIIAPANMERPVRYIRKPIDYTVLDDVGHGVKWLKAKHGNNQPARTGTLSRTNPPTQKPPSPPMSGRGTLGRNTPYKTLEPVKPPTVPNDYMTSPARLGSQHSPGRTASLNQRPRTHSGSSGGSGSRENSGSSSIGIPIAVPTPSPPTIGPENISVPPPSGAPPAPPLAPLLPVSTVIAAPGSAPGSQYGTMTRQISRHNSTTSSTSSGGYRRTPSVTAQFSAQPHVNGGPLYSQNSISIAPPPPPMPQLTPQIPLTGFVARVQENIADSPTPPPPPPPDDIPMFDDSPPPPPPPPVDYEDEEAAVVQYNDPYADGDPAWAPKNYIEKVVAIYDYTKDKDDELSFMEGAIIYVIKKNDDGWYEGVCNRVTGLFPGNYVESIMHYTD
# UniProt P07311, sequence (P07311 whole entry, looked up): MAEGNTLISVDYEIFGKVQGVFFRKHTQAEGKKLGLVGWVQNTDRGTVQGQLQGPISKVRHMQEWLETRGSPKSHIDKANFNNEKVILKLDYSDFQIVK
# UniProt Q02252, sequence (Q02252 whole entry, looked up): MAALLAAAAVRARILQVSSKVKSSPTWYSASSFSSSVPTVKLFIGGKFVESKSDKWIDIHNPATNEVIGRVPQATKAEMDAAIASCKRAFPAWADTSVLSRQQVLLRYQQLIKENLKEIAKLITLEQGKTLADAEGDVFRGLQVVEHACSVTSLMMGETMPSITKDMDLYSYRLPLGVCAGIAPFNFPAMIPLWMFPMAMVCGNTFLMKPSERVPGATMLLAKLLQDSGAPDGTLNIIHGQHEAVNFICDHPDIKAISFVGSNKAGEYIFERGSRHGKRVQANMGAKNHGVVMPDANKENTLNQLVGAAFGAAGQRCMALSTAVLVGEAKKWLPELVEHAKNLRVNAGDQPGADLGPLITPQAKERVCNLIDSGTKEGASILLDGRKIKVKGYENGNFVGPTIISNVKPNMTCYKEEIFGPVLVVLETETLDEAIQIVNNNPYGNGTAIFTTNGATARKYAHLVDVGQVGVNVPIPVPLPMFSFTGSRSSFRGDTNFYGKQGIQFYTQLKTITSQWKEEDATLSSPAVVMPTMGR
# UniProt P16219, sequence (P16219 whole entry, looked up): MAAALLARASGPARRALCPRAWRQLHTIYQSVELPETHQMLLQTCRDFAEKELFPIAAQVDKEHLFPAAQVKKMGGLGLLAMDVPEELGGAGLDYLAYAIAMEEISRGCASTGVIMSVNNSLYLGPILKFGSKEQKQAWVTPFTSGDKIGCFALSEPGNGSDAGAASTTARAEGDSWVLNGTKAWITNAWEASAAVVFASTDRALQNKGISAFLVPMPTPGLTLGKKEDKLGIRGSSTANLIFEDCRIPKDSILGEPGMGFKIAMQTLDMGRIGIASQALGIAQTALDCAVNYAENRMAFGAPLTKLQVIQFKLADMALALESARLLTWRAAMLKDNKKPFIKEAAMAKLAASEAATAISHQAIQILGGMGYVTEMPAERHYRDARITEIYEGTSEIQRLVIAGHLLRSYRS
Target,log2 fold change [1],log2 fold change [2],log2 fold change [3],log2 fold change [4],log2 fold change [5],log2 fold change [6],log2 fold change [7],log2 fold change [8],log2 fold change [9],log2 fold change [10]
AIP (UniProt O00170),-0.002,0.015,-0.004,0.017,-0.004,-0.022,0.514 (active),-0.019,-0.015,0.007
AKAP8L (UniProt Q9ULX6),-0.003,0.033,-0.066,-0.036,-0.042,0.019,-0.042,-0.01,0.002,0.013
AP1G2 (UniProt O75843),-0.057,0.044,0.011,-0.014,-0.053,-0.003,-0.007,0.032,-0.032,0.022
ABI1 isoform 9 (UniProt Q8IZP0),-0.021,0.005,-0.01,0.052,-0.038,-0.001,-0.116,0.217,-0.029,-0.019
ARFGAP1 (UniProt Q8N6T3),0.063,-0.01,0.225,0.204,-0.02,0.171,0.001,0.029,0.056,-0.07
ACLY (UniProt P53396),0.017,0.01,-0.003,-0.035,-0.031,-0.003,-0.049,0.026,-0.007,0.016
AFF1 isoform 2 (UniProt P51825),-0.059,0.007,0.033,0.068,-0.043,-0.023,-0.307,0.125,-0.015,0.029
ACACA isoform 4 (UniProt Q13085),0.014,0.024,0.043,-0.062,-0.085,0.056,-0.025,-0.067,0.001,0.011
ALG13 (UniProt Q9NP73),0.014,0.015,0.054,0.041,-0.041,-0.016,-0.14,0.086,0.023,0.017
ANAPC7 (UniProt Q9UJX3),-0.026,0.033,-0.02,-0.035,-0.029,0.016,-0.022,-0.03,0.025,-0.001
AKT2 (UniProt P31751),0.008,0,-0.026,-0.024,-0.031,0.025,0.007,0.004,-0.011,0.017
ALDH6A1 (UniProt Q02252),0.055,0.027,0.043,-0.009,-0.025,0.015,-0.111,0.022,-0.324 (active),-0.082
ABHD16A (UniProt O95870),0.074,0.012,0.026,0.141,0.002,-0.059,-0.001,0.019,0.021,0.051
ACYP1 (UniProt P07311),-0.038,-0.024,0.024,-0.005,0.032,0.006,0.284 (active),-0.082,0.003,-0.032
ADAR isoform 4 (UniProt P55265),0.077,0.051,0.061,0.011,0.003,0.025,-0.001,-0.049,0.04,0.032
ACSL1 (UniProt P33121),0.021,0.023,0.046,-0.054,-0.1,0.038,-0.014,-0.242,-0.066,-0.002

Target,log2 fold change [1],log2 fold change [2],log2 fold change [3],log2 fold change [4],log2 fold change [5],log2 fold change [6],log2 fold change [7],log2 fold change [8],log2 fold change [9],log2 fold change [10]
ACACB (UniProt O00763),0.012,0.028,0.024,-0.113,-0.11,0.038,-0.14,0.027,0.018,0.037
ARHGEF2 (UniProt Q92974),-0.006,0.013,-0.002,0,-0.026,-0.021,-0.02,-0.003,0.009,0.027
AGPS (UniProt O00116),0.028,0.008,-0.021,0.06,0.011,0.025,-0.082,0.012,-0.009,-0.016
ANKRD30A (UniProt Q9BXX3),,0.111,0.087,-0.102,-0.08,0.152,0.262,0.891,0.072,0.032
ARHGAP6 (UniProt O43182),0.074,0.038,0.116,-0.038,-0.107,-0.014,0.072,-0.139,0.031,-0.049
AIMP2 isoform 2 (UniProt Q13155),,-0.134,0.038,,0.047,-0.027,,,,0.014
ACTG1 (UniProt K7EM38),,-0.259,,-0.208,-0.124,,,,,
ACADS (UniProt P16219),0.023,0.017,0.006,-0.039,-0.016,-0.02,0.016,0.003,-0.026,-0.026
ABHD13 (UniProt Q7L211),0.069,-0.016,0.102,-0.107,0.06,,-0.543 (active),0.077,0.179,-0.031
ADAM17 (UniProt P78536),0.071,,-0.184,-0.151,,-0.027,0.065,0.001,-0.011,0.002
AK1 (UniProt P00568),0.01,-0.036,-0.012,-0.027,0.021,0.017,0.332 (active),-0.135,-0.012,-0.024
ARL13B (UniProt Q3SXY8),-0.075,-0.039,-0.041,,0.065,-0.043,0.325,-0.246,0.007,0.117
ANXA2 (UniProt H0YL33),,0.012,0.37,,0.136,0.012,0.643 (active),-0.416,0.088,0.214
ANP32E isoform 3 (UniProt Q9BTT0),0.034,,-0.086,-0.026,,,-0.724 (active),0.468,,
AP3D1 isoform 2 (UniProt O14617),0.002,-0.085,,,-0.012,,-0.231,0.058,,
ANXA13 isoform 2 (UniProt P27216),-0.129,-0.071,0.091,,-0.035,0.131,-0.179,0.106,0.004,-0.001
